# Inconclusive results are not listed. Unmarked numbers belong to inactive results. Activity calls are given as the source filed them. Calls follow the shape of the dose curve; as a rule, active = well fitted curve in the direction sought with a large enough effect; inconclusive = small, poorly fitted or top-dose-only effect, or another doubt; inactive = no such curve, though single readings can be large or run the other way.
# Assay: qHTS for Inhibitors of the vitamin D receptor (VDR): Hit Validation using a Texas Red Assay (AID 602201)
# Conditions: VDR coregulator binding, Texas Red fluorescence polarization, agonist-bound VDR ligand-binding domain; series mostly up to 57.1 µM; activity, negative = inhibition: at the top concentration
# Text: The vitamin D receptor (VDR) is a ligand-activated transcription factor and is partially responsible for the regulation of the endocrine system. This includes the transcriptional regulation of genes involved in the production of the parathyroid hormone (PTH) and the regulation of the blood calcium level. High levels of PHT can cause hypercalcemia in the case of primary and tertiary hyperparathyroidism. The VDR-mediated gene regulation, activated by its ligand 1,25-dihydroxyvitamin D3 (1,25-(OH)2D3), is governed by the recruitment of coactivators. Our hypothesis is that small molecules, with the ability to inhibit the interaction between VDR and certain coactivators, are able to selectively modulate VDR-mediated transcription. Our long term objective is the application these VDR-coactivator inhibitors to study the role of VDR-coactivator binding for specific VDR regulated genes. Ultimately, these molecules can be developed into new treatments for hypercalcemic hyperparathyroidism. No small molecule or non-peptide inhibitors are known for the VDR-coactivator interaction.
# In a collaboration between the University of Wisconsin, Milwaukee and the NIH Chemical Genomics Center (NCGC) a HTS-compatible enzymatic assay was developed. The assay uses fluorescence polarization as its read-out to measure the inhibition between VDR and coregulator peptide SRC2-3 exerted by small molecules. This assay was used to screen the NIH Molecular Libraries Small Molecule Repository (MLSMR). The HTS assay detects polarization at 665 nm emitted by the Alexa Fluor 647 dye. This validation assay detects polarization of the emission from Texas-Red at 615 nm.
# NIH Chemical Genomics Center [NCGC]
# NIH Molecular Libraries Probe Centers Network [MLPCN]
# Assay Submitter (PI): Alexander Arnold, University of Wilwaukee
# Four microliter of either 1.5 uM VDR-LBD, […], and 7 nM Texas Red (all final concentrations) in columns 1, 2, and 5 to 48 or 7 nM Texas Red in columns 3 and 4 are dispensed into black medium-binding solid bottom Greiner plates. Both solutions are kept at 4 deg C and protected from light and dispensed using a Kalypsys dispenser. Then 23nl of compounds and controls are added with Kalypsys pintool. The control is 26.5 mM CBT358 (final concentration of 151 uM) and the compounds' final range in concentration is 457 nM - 114 uM. Plate is centrifuged at 1000 RPM for 15 seconds to remove any residual bubbles. The plate is then incubate at ambient room temperature for 2 hours. It is then read on the Envision for a fluorescent polarization read-out (Ex 595 nm/Em 615 nm)
# % is scaled to controls: 0 for no effect and ±100 for the full control effect; potency is read from the fitted curve at half-maximal effect.
Structure (SMILES),"activity, negative = inhibition",Potency
CCOC(=O)CS(=O)(=O)c1nc(-c2ccccc2)cc(C(F)(F)F)n1,-18.5%,
Oc1ccc(N=C/C=C/c2cccc(Br)c2)cc1-c1nc2ccccc2s1,,15.8 µM (active)
CCCOc1ccc(/C=C2/C(=O)ON=C2C)cc1OCC,,15.8 µM (active)
Nc1c(N2CCCC2)cc(Cl)c2nonc12,,3.98 µM (active)
COc1cc(/C=C2\C(=O)ON=C2c2ccc(Cl)cc2)ccc1O,,3.55 µM (active)
CC(C)(C)C1C/C(=C/c2ccccn2)C(=O)/C(=C/c2ccccn2)C1 (stereo not given),,3.16 µM (active)
CSc1nnc(NC(=O)c2nc(S(=O)(=O)Cc3ccccc3)ncc2Cl)s1,,28.2 µM (active)
CCN(CC)S(=O)(=O)c1cc(NC(=O)c2ccc3c(c2)NC(=O)C(C)S3)ccc1C (stereo not given),-2.56%,
CCOc1cc(/C=C\c2[nH]c(=O)[nH]c(=O)c2[N+](=O)[O-])ccc1OC(C)CC (stereo not given),-16.1%,
CC(=O)Nc1cccc(C(=O)/C=C/c2ccc(Br)cc2)c1,,5.62 µM (active)
Cc1nc(NC(=O)c2ccc(Cl)cc2)sc1Cc1ccc2c(c1)OCO2,-10.2%,
COc1ccc(OCc2nnc3n2N=C(c2ccccc2)C(CC(=O)O)S3)cc1 (stereo not given),,3.16 µM (active)
CCOC(=O)/C(C#N)=C1\C(=O)N(Cc2ccccc2)c2ccccc21,-19.2%,
Nc1ncnc2c1ncn2[C@@H]1O[C@H](CNCc2ccc(-c3cc(C(F)(F)F)ccc3Cl)o2)[C@@H](O)[C@H]1O,-16.2%,
NC(=O)c1ccc(N=C2C(=O)Nc3ccc([N+](=O)[O-])cc32)cc1,,1.41 µM (active)
CC1=CC(=O)C(C(C)C)=CC1=NC(=O)c1ccc(C)cc1,-11.6%,
O=C(/C=C/c1ccnc2ccccc12)c1cccs1,,28.2 µM (active)
O=C(c1cccs1)c1no[n+]([O-])c1C(=O)c1cccs1,,3.55 µM (active)
O=C(NC1CCCCCC1)C(=S)N1CCOCC1,-7.89%,
C=CCOc1c(Br)cc(/C=C2/C(=O)ON=C2C)cc1OC,-6.68%,

Structure (SMILES),"activity, negative = inhibition",Potency
COC(=O)c1cc(=O)n(Cc2ccco2)c(=Nc2ccc(F)c(Cl)c2)s1,,10 µM (active)
CCOc1ccc(/C=C/C(=O)c2c(O)cc(C)oc2=O)cc1,,25.1 µM (active)
COc1cccc(C(=O)Oc2ccccc2/C=C\C(=O)c2cc3ccccc3o2)c1,,3.16 µM (active)
CCS(=O)(=O)c1ncc(Cl)c(C(=O)Nc2ccc(S(=O)(=O)N3CCCC(C)C3)cc2)n1 (stereo not given),,3.55 µM (active)
O=[N+]([O-])c1ccc(C2=Nn3c(Cn4nnc5ccccc54)nnc3SC2)cc1,,25.1 µM (active)
O=C1C(C2=C(O)c3ccccc3C2=O)=Nc2ccccc21,19.9%,
Cc1ccc(C(=O)NC2(O)C(=O)c3ccccc3C2=O)cc1C,-10.4%,
O=c1nc(/C=C/c2cc([N+](=O)[O-])ccc2Cl)cc(C(F)(F)F)[nH]1,,3.55 µM (active)
O=C(/C=C/c1ccccc1Cl)c1cccnc1,-19.7%,
O=S1(=O)C=C(Sc2nnc(-c3ccccc3)o2)c2ccccc21,,3.16 µM (active)
CCCNC(=O)c1nnsc1S(=O)c1ccc(Cl)cc1 (stereo not given),,3.16 µM (active)
CCOC(=O)c1c(-c2ccccc2)csc1NC(=O)c1nc(S(=O)(=O)CC)ncc1Cl,,3.55 µM (active)
COc1cc(/C=C2\C(=O)ON=C2c2ccccc2)cc(Cl)c1O,23.8%,
O=C(Cc1ccccc1Cl)NC1(O)C(=O)c2ccccc2C1=O,-4.23%,
COc1cc(/C=C/C(=O)c2cccc([N+](=O)[O-])c2)cc(OC)c1OC,,4.47 µM (active)
CS(=O)(=O)c1ccc(C(=O)OCc2nnc(-c3ccc(Cl)cc3)o2)cc1[N+](=O)[O-],,8.91 µM (active)
O=C(Nc1ccc(F)cc1)c1nc(S(=O)(=O)Cc2ccccc2)ncc1Cl,,5.62 µM (active)
CN(C)c1ccc(C=Nc2ccc(N(C)C)cc2)cc1,,17.8 µM (active)
Cc1cc2nc3ccc(N(C)C)cc3nc2cc1N,,3.55 µM (active)
O=[S@]1Oc2ccccc2-c2ccccc21,-14.3%,

# Reference: PubChem BioAssay (NCATS)
